This excerpt belongs to a sample that is enriched for hits.
miR-122 inh: activators of miR-122 sensor in Huh7 cells. AID 623901. activation, % at 12.5 µM. Huh7 psiCHECK-miR122 Renilla luciferase sensor, 48 h. 340,000 compounds, 0.14% hits;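 active = mean activation of 30% or more, with every replicate also reaching 30%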;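 also: 0% = median of neutral control wells and 100% = median of positive control wells; higher luciferase signal means stronger suppression of miR-122 activity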
Starred values were filed as active, the others as inactive.

SMILES | miR-122 inh
CC#CCCCC(=O)Nc1ccccc1C(=O)O | 32*
COc1cccc(-n2nnnc2S(C)(=O)=O)c1 | 48*
C[C@H](CO)N1C[C@H](C)[C@H](CN(C)Cc2ccncc2)Oc2ncc(-c3cccc(F)c3)cc2C1=O | -4
CCCC(O)C#Cc1cnc2c(c1)C(=O)N([C@H](C)CO)C[C@H](C)[C@H](CN(C)C)O2 (some centres not stated) | 2
C[C@H](CO)N1C[C@H](C)[C@@H](CN(C)S(=O)(=O)c2ccc(F)cc2)Oc2ncc(/C=C/c3ccccc3)cc2C1=O | 0
CO[C@@H]1CN(C)C(=O)c2ccc(NC(=O)Nc3ccccc3)cc2OC[C@@H](C)N(C(C)=O)C[C@@H]1C | -2
CCC(=O)Nc1ccc(C(=O)Nc2cccc(C)n2)cc1 | -218
C[C@H]1CN([C@@H](C)CO)C(=O)c2cc(-c3cccnc3)cnc2O[C@@H]1CN(C)S(C)(=O)=O | -18
C[C@@H]1CN([C@H](C)CO)C(=O)c2cc(NC(=O)Cc3ccccc3)ccc2O[C@@H](C)CCCCO[C@H]1CN(C)Cc1ccc(C(F)(F)F)cc1 | 31*
CCC(=O)Nc1ccc2c(c1)OC[C@@H](C)N(C(=O)CN1CCOCC1)C[C@@H](C)[C@H](OC)CN(C)C2=O | -8
COCC#Cc1cnc2c(c1)C(=O)N([C@@H](C)CO)C[C@H](C)[C@@H](CN(C)C(=O)Nc1ccc(OC)cc1)O2 | 4
C[C@H](CO)N1C[C@H](C)[C@H](CN(C)S(=O)(=O)c2cn(C)cn2)Oc2ncc(-c3cccc(C(F)(F)F)c3)cc2C1=O | 4
C[C@@H]1CN([C@H](C)CO)C(=O)c2cc(C#Cc3cccc(F)c3)cnc2O[C@@H]1CN(C)CC1CCCC1 | 5
C[C@@H]1CN([C@H](C)CO)C(=O)c2cc(/C=C/c3ccccc3)cnc2O[C@H]1CN(C)C(=O)c1cccc(F)c1 | -14
Cc1ccc(-c2cnc3c(c2)C(=O)N([C@@H](C)CO)C[C@@H](C)[C@H](CN(C)C(=O)Cc2cccnc2)O3)cc1 | 4
C[C@H](CO)N1C[C@H](C)[C@H](CN(C)C(=O)C2CC2)Oc2cc(C#CC3CC3)ccc2S1(=O)=O | -25
C[C@@H]1CN([C@@H](C)CO)S(=O)(=O)c2ccc(C#Cc3ccc(F)cc3)cc2O[C@@H]1CN(C)S(=O)(=O)c1cn(C)cn1 | -74
COc1ccc(C#Cc2ccc3c(c2)O[C@@H](CN(C)C(=O)NC2CCCCC2)[C@@H](C)CN([C@@H](C)CO)S3(=O)=O)cc1 | -13
Cc1ccc(-n2ncc(C(=O)Nc3cc(Cl)ccc3C)c2C2CCNCC2)cc1C | 36*
CSc1cccc(NS(=O)(=O)c2ccccc2)c1 | 35*
C[C@H]1CN([C@@H](C)CO)C(=O)c2cc(-c3cccnc3)cnc2O[C@@H]1CN(C)Cc1ccc(Oc2ccccc2)cc1 | 6
C[C@H](CO)N1C[C@H](C)[C@H](CN(C)Cc2ccccn2)Oc2cc(-c3cccnc3)ccc2S1(=O)=O | 8
C[C@H](CO)N1C[C@H](C)[C@H](CN(C)Cc2cncnc2)Oc2ncc(C#Cc3ccccn3)cc2C1=O | -3
C[C@H]1CN([C@@H](C)CO)C(=O)c2cc(-c3cccc(F)c3)cnc2O[C@H]1CN(C)C(=O)c1cccc(F)c1 | -5
C[C@@H]1CN([C@H](C)CO)C(=O)c2cc(/C=C/c3ccccc3)cnc2O[C@@H]1CN(C)S(=O)(=O)c1ccc(F)cc1 | 8
SMILES | miR-122 inh
Cc1cc(CN(C)C(=O)c2cc(COc3ccc4ncccc4c3)on2)on1 | 35*
CCCCNC(=O)Nc1nnc(-c2ccc(OCC)cc2)o1 | 36*
C[C@H](CO)N1C[C@H](C)[C@H](CN(C)C(=O)C2CCCCC2)Oc2ncc(-c3cccc(C#N)c3)cc2C1=O | -2
CO[C@H]1CN(C)C(=O)c2cc(NC(=O)c3nc4ccccc4s3)ccc2OC[C@H](C)N(Cc2ccncc2)C[C@H]1C | -10
COc1ccc(-c2cnc3c(c2)C(=O)N([C@@H](C)CO)C[C@H](C)[C@@H](CN(C)C(=O)Cc2ccccc2)O3)cc1 | -5
CO[C@@H]1CN(C)C(=O)c2cc(NC(=O)Cc3ccccc3)ccc2OC[C@@H](C)N(CCc2ccccc2)C[C@H]1C | -4
CCNC(=O)C[C@H]1CC[C@H]2[C@@H](COc3ccc(NC(=O)c4ccccc4)cc3C(=O)N2C)O1 | 50*
CNC[C@@H]1Oc2ncc(C#Cc3ccncc3)cc2C(=O)N([C@H](C)CO)C[C@@H]1C | 2
C[C@H](CO)N1C[C@H](C)[C@H](CN(C)CC2CCCCC2)Oc2c(NC(=O)C3CCOCC3)cccc2C1=O | -104
CCCC(O)C#Cc1cnc2c(c1)C(=O)N([C@H](C)CO)C[C@H](C)[C@H](CN(C)S(=O)(=O)c1ccccc1)O2 (some centres not stated) | -1
C[C@@H]1CN([C@@H](C)CO)S(=O)(=O)c2ccc(C#Cc3ccccn3)cc2O[C@@H]1CN(C)Cc1ccc(F)cc1 | -3
CCS(=O)(=O)Nc1ccc2c(c1)C(=O)N(C)C[C@H](OC)[C@H](C)CN[C@H](C)CO2 | -2
CCCC#Cc1ccc2c(c1)O[C@H](CN(C)C(=O)c1cccnc1)[C@H](C)CN([C@H](C)CO)S2(=O)=O | 11
C[C@H](CO)N1C[C@H](C)[C@H](CN(C)C(=O)Cc2ccccn2)Oc2cc(-c3ccc(C(=O)N(C)C)cc3)ccc2S1(=O)=O | 4
COc1ccccc1S(=O)(=O)N(C)C[C@H]1Oc2ncc(-c3ccc(C)cc3)cc2C(=O)N([C@H](C)CO)C[C@H]1C | 1
C[C@@H]1CN([C@H](C)CO)C(=O)c2cc(/C=C/c3ccccc3)cnc2O[C@H]1CN(C)C(=O)Nc1ccccc1F | 3
C[C@@H]1CN([C@@H](C)CO)S(=O)(=O)c2ccc(C#Cc3ccncc3)cc2O[C@H]1CN(C)C(=O)C1CCCCC1 | 7
CO[C@@H]1CN(C)C(=O)c2cc(NC(=O)NC(C)C)ccc2OC[C@H](C)N(C(=O)NC(C)C)C[C@@H]1C | -3
C[C@@H]1CN([C@@H](C)CO)C(=O)c2cc(-c3ccccc3F)cnc2O[C@@H]1CN(C)Cc1ccccc1F | 0
CCC(=O)N(C)C[C@@H]1Oc2cc(-c3cccnc3)ccc2S(=O)(=O)N([C@H](C)CO)C[C@H]1C | -1
COc1cc(C(=O)Nc2ccc(S(=O)(=O)N3CCCCC3C)cc2)cc(OC)c1OC (configuration not stated) | 46*
COc1cccc(-c2ccc3c(c2)O[C@@H](CN(C)C(=O)C2CCCCC2)[C@H](C)CN([C@@H](C)CO)S3(=O)=O)c1 | -19
C[C@H]1CN([C@@H](C)CO)C(=O)c2cc(C3=CCCCC3)cnc2O[C@@H]1CN(C)CC1CCOCC1 | -3
CN1C(=O)c2cc(NC(=O)c3cccc(F)c3)ccc2OC[C@@H]2O[C@@H](CC(=O)NC3CCC3)CC[C@H]21 | 70*
CC(C)C#Cc1ccc2c(c1)O[C@H](CN(C)C(=O)Nc1ccccc1)[C@@H](C)CN([C@@H](C)CO)S2(=O)=O | -101
SMILES | miR-122 inh
C[C@H](CO)N1C[C@H](C)[C@H](CN(C)Cc2ccc(C(=O)O)cc2)Oc2ncc(-c3ccc(F)cc3)cc2C1=O | -22
CCN(C[C@H]1[C@H](c2ccccc2)[C@@H](CO)N1C(=O)C1CC1)C(=O)NC1CCCC1 | 36*
C[C@@H]1CN([C@H](C)CO)C(=O)c2cc(C#CC3(O)CCCC3)cnc2O[C@H]1CN(C)C(=O)CN(C)C | 0
C[C@@H]1CN([C@H](C)CO)C(=O)c2cc(C#CC3(O)CCCC3)cnc2O[C@@H]1CN(C)C(=O)CN(C)C | 6
C[C@H]1CN([C@@H](C)CO)S(=O)(=O)c2ccc(-c3cccc(C#N)c3)cc2O[C@@H]1CN(C)Cc1ccccn1 | -1
C[C@@H]1CN([C@H](C)CO)C(=O)c2cc(-c3cccc(C#N)c3)cnc2O[C@@H]1CN(C)C(=O)C1CCCCC1 | 6
C[C@@H]1CN([C@H](C)CO)C(=O)Cc2cc(NC(=O)Nc3ccc(C(F)(F)F)cc3)ccc2O[C@@H]1CN(C)C(=O)Nc1cccc2ccccc12 | -112

Compound activity from PubChem BioAssay.
